Measurements taken from PubChem BioAssay AID488930 (Broad Institute, 2010).
Measured potencies and affinities stand elsewhere. Results filed as inconclusive are left out. A number with no mark means an inactive call.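 The calls were made as follows: active = compounds whose fitted half-maximal concentration is at most ten times their top tested dose; inconclusive = flat curve with 30 to 70% inhibition, or poor fit; inactive = the rest.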

assay: Candida growth reduction in fluconazole presence – CaCi-2 strain, Alamar Blue, dry powder, set 2, antifungal resistance reversal project, dose response (AID 488930); details: C. albicans CaCi-2 (fluconazole-resistant clinical isolate) + fluconazole, 48 h; series mostly up to 6 µM; activity change, negative = inhibition: at the top concentration

Compound | activity change, negative = inhibition
O=C(c1ccc(Cl)cc1)N1CCN(c2ncnc3ccccc23)CC1 | 88.1%
O=C(c1ccc(Cl)cc1)N1CCN(c2ccncc2)CC1 | 53.9%
Clc1ccc2c(N3CCNCC3)ccnc2c1 | 10.2%
COc1cccc2c(N3CCN(C(=O)c4ccc(Cl)cc4)CC3)cc(C)nc12 | 164%
O=C(c1ccc(Cl)cc1)N1CCNCC1 | -31.8%
COc1ccnc(N2CCN(C(=O)c3ccc(Cl)cc3)CC2)c1 | 5.73%
O=C(c1ccc(Cl)cc1)N1CCCN(c2ccnc3cc(Cl)ccc23)CC1 | 168%
Cc1cc(N2CCN(C(=O)c3ccc(Cl)cc3)CC2)c2ccc(F)cc2n1 | 193%
O=C(O)Cn1nc(-c2ccccc2)c2ccccc21 | 2.53%
COc1ccc2c(N3CCN(C(=O)c4ccc(Cl)cc4)CC3)ccnc2c1 | 156%
Cc1cc(N2CCN(C(=O)c3ccc(Cl)cc3)CC2)c2ccccc2n1 | 94.9%
N#Cc1ccc(N2CCN(C(=O)c3ccc(Cl)cc3)CC2)nc1 | 12.6%
COCCC(=O)N1CCN(c2ccnc3cc(Cl)ccc23)CC1 | -13.6%
O=C(c1ccc(Cl)cc1)N1CCN(c2ccnc3ccccc23)CC1 | 192%
O=C(c1ccc(Cl)cc1)N1CCN(c2ncnc3nc[nH]c23)CC1 | 16.3%
O=C(c1ccccc1Cl)N1CCN(c2ccnc3cc(Cl)ccc23)CC1 | -43%
O=C(c1ccc(Cl)cc1)N1CCN(c2cccnc2)CC1 | -10.4%
CCCC(=O)N1CCN(c2ccnc3cc(Cl)ccc23)CC1 | -2.55%
O=C(Nc1ccc(Cl)cc1)N1CCN(c2ccnc3cc(Cl)ccc23)CC1 | -63.8%
